The whole screen tested about 360,000 compounds, of which about 420 (0.12%) were called active. No stated cut-off is given here; in the data, active means inhibition above about 30%; inconclusive means no clear call, values can overlap the other calls; inactive means below that. The sample as a whole holds a higher share of actives than the screen did.
target: Lethal factor (Bacillus anthracis) (UniProt P15917); test: Bacillus anthracis LF protease inhibitors, primary screen, biochemical, multiplex microsphere, MLPCN library (AID 588501); details: multiplex microsphere protease cleavage assay, at 10 µM, active compounds read high; further: plate controls were buffer without enzyme for full effect and enzyme alone for no effect

SMILES	inhibition
COc1cc(S(=O)(=O)N2CCN=C2c2ccccc2)ccc1Cl	-0.6% (inactive)
CNC[C@H]1Oc2c(NC(=O)C3CCCCC3)cccc2C(=O)N([C@H](C)CO)C[C@@H]1C	-2.2% (inactive)
Brc1ccc2ncnc(NCc3cccnc3)c2c1	42.4% (active)
COCCn1nnnc1CN1CCC(NC(=O)Nc2cccc(OC)c2)CC1	0.1% (inactive)
CC(O)CN(Cc1ccc(Cl)cc1)CC(C)O (stereo not drawn)	0.1% (inactive)
CN(C)c1ccc(/C=C2\CC3C4CC=C5CC(O)CCC5(C)C4CCC3(C)C2=O)cc1 (stereo not drawn)	3.3% (inactive)
C=CCNC(=O)/C=C/c1ccc(C(C)C)cc1	-1.4% (inactive)
CCC(=O)Nc1cccc(NC(=O)CSc2nnnn2C2CCCC2)c1	3.1% (inactive)
O=C(CN1CCN(c2ccccc2O)CC1)NC(=O)NCc1ccccc1	50.8% (active)
COC(=O)C[n+]1cccc2ccccc21	29.8% (active)
O=C(N/C(=C\c1ccc([N+](=O)[O-])cc1)C(=O)N1CCCCC1)c1ccco1	14.4% (inactive)
COC(=O)C1(C(=O)OC)C/C=C\CN(S(=O)(=O)c2ccccc2[N+](=O)[O-])CCC1	-1.4% (inactive)
O=C(Nc1cccc(F)c1)c1coc(=O)c(Br)c1	0.1% (inactive)
NS(=O)(=O)c1ccc(CCNC(=O)c2ccc(Cl)c(S(=O)(=O)N3CCCCCC3)c2)cc1	-0.9% (inactive)
NC1=NC(=O)S/C1=C\c1ccc(O)cc1	-0.1% (inactive)
O=C(NCc1ccccc1Cl)NC(=O)c1csc([N+](=O)[O-])c1	-4.7% (inactive)
CC(=O)Nc1ccc(S(=O)(=O)NCC(=O)OCC(=O)c2ccc[nH]2)cc1	4.9% (inactive)
COc1ccc(C2c3[nH]c4ccccc4c3CCN2CCCn2cccn2)cc1C (stereo not drawn)	1.2% (inactive)
Cc1ccc(NC(=O)C2CCN(S(=O)(=O)c3ccc4c(c3)NC(=O)CO4)CC2)cc1C	1.3% (inactive)
C=CC[C@H](CC(=O)OC(C)(C)C)C(=O)OC[C@H]1CCCN1C(=O)[C@H](CC=C)CC(=O)N(CCO)Cc1ccccc1	1.8% (inactive)
Cc1cc(C)cc(OCc2nnc(SCC(=O)OC3CCCCC3)o2)c1	-14.4% (inactive)
CN1/C(=c2/s/c(=C3/C(=O)N(c4ccccc4)NC3=Nc3ccccc3)n(C)c2=O)C(C)(C)c2ccccc21	-14.6% (inactive)

SMILES	inhibition
Cc1ccc(C(=O)O)cc1-c1ccc(/C=C2\SC(=O)N(CC(=O)Nc3ccc4c(c3)OCO4)C2=O)o1	-2.8% (inactive)
O=C(O)c1ccc(S(=O)(=O)N2CCC(Cc3ccccc3)CC2)cc1	-1.5% (inactive)
O=[N+]([O-])c1ccc(C(S(=O)(=O)Cc2ccccc2)S(=O)(=O)Cc2ccccc2)cc1	-1.4% (inactive)
COC(=O)c1ccc2nc(-c3ccc(C)cc3)c(Cc3ccc(OC)cc3C)n2c1	2.1% (inactive)
COc1cc(NS(=O)(=O)c2ccc(NC(=O)CN3C(=O)c4ccccc4C3=O)cc2)ncn1	-2.5% (inactive)
O=C(NCc1ccccc1)C1C(=O)N(Cc2ccccc2)C(=O)C1C1(O)CCCC1 (stereo not drawn)	1.3% (inactive)
CCOC(=O)[C@H]1[C@H]2COc3ccc(C)cc3[C@@H]2N2C(=O)CN(Cc3ccc(F)cc3)C(=O)[C@@]12C	-3.6% (inactive)
O=C(CCNC(=O)c1ccc([N+](=O)[O-])cc1)Nc1ccccc1N1CCOCC1	3.7% (inactive)
COc1cc(-c2nc(S(=O)(=O)c3ccc(Cl)cc3)c(N(C)C)o2)cc(OC)c1OC	0% (inactive)
O=C(NC1CCCC1)C(c1ccco1)N(C(=O)c1ccco1)c1ccc(F)cc1 (stereo not drawn)	-0.3% (inactive)
O=C(c1ccc(Cl)cc1)N1N=C(c2ccccn2)CC1(O)C(F)(F)F (stereo not drawn)	-6.7% (inactive)
CCN(CC)C(=O)C1=C(C)N(Cc2ccc(OC)cc2)C(=O)C(CC(=O)NCCCCc2ccccc2)C1 (stereo not drawn)	-3.9% (inactive)
CC(C)N(C(=O)Cn1cc(SCC(=O)N2CCCC2)c2ccccc21)C(C)C	-0.2% (inactive)
Cc1onc(-c2ccccc2Cl)c1C(=O)N(Cc1ccc(N(C)C)cc1)C(C)C	8.3% (inactive)
CC(C)C[C@@H]1Cc2[nH][nH]c(=O)c2[C@H](CCc2ccccc2)O1	-14.1% (inactive)
COCC(C)NCc1cc(Br)ccc1OC (stereo not drawn)	-4.9% (inactive)
COC(=O)c1ccc(CSc2nc3cc(Cl)ccc3o2)cc1	-2.5% (inactive)
O=C(COc1ccc2c(C(F)(F)F)cc(=O)oc2c1)Nc1ccc2c(c1)OCCO2	-1.9% (inactive)
OC(c1ccccc1)C(CN1CCOCC1)c1ccccc1 (stereo not drawn)	-9.8% (inactive)
COc1ccc2[nH]c(=O)c(C3c4cc(OC)c(OC)cc4CCN3C(=O)c3ccco3)cc2c1 (stereo not drawn)	-1.5% (inactive)
COc1cc(C(=O)NCc2ccc3c(c2)cc(C)n3C)cc(OC)c1OC	34.6% (active)
Nc1cccc(-c2cncc(N3CCN(Cc4ccccn4)CC3)n2)c1	-2.8% (inactive)

SMILES	inhibition
O=C(C[n+]1cc(Br)cc2ccccc21)c1ccc(F)cc1	36.5% (active)
Cc1cc2nc(SCCN3CCOCC3)[nH]c2cc1C	7.8% (inactive)
Clc1ccc(Cn2ncc3c(NCc4cccnc4)ncnc32)cc1	-6.4% (inactive)
CCCCN(C(=O)c1ccc(S(=O)(=O)N2CCOCC2)cc1)C1CCS(=O)(=O)C1 (stereo not drawn)	0.4% (inactive)
CN(CC(=O)NCCc1ccccc1)S(=O)(=O)c1cnc[nH]1	-0.9% (inactive)
O=S(=O)(Nc1cccc(-n2cnnn2)c1)c1cnc(Cl)c(Cl)c1	1.8% (inactive)
COc1ccc(C2=NS(=O)(=O)N(C)C(C(=O)N3CCCCC3)=C2)cc1	-0.5% (inactive)
CCCCC(=O)Nc1ccc2c(c1)C(=O)NC2=O	-3.5% (inactive)
C#CCNC(=O)[C@H](Cc1ccc(C(=O)c2ccccc2)cc1)NC(=O)OC(C)(C)C	-1% (inactive)
COc1ccccc1OCCC(=O)OCC(=O)NCc1ccccc1	-1.1% (inactive)
O=C1N[C@@H](Cc2ccccc2)C(=O)N2[C@@H]3N(S(=O)(=O)c4ccc(F)cc4)c4ccccc4[C@]3(Br)C[C@@H]12	-0.7% (inactive)
Cc1cc(C)c(NC(=O)CN2CCCCCC2)c(C)c1	-3.3% (inactive)
CN1CCc2nc(SC(C(=O)O)c3ccccc3)c(C#N)c(-c3cccs3)c2C1 (stereo not drawn)	-13.7% (inactive)
CCn1c(CNC(=O)c2cc(OC)c(OC)c(OC)c2)cc2cc(C)ccc21	-7.8% (inactive)
COC(=O)CSc1ncnc2c1cnn2-c1ccc(C)cc1C	-4.4% (inactive)
COc1ccc(C(=O)Nc2nc(-c3ccc(OC)cc3)c(-c3ccc([N+](=O)[O-])cc3)s2)cc1	30.1% (active)
Cc1ccc2c(c1)C(O)(CC(=O)c1cccnc1)C(=O)N2 (stereo not drawn)	-1.9% (inactive)
CCCCC(CC)CNCc1cccn1CCN1CCOCC1 (stereo not drawn)	9% (inactive)
Oc1ccccc1N1CCN(C(=S)NCc2ccccc2)CC1	-2.2% (inactive)
COc1cc2c(cc1OC)C(/C=C/c1ccco1)=NCC2	-4.6% (inactive)
O=C(Nc1cccc(F)c1)NC1CCCc2ccccc21 (stereo not drawn)	0.6% (inactive)
C=CCN(Cc1nc(-c2cc(OC)c3c(c2)OCO3)oc1C)C1CCS(=O)(=O)C1 (stereo not drawn)	-1.3% (inactive)

SMILES	inhibition
Cc1cc(NCc2cccnc2)no1	4.1% (inactive)
COCCNC(=O)C(c1ccc(O)cc1)N(C(=O)CCC(=O)Nc1nccs1)c1ccc(C)cc1 (stereo not drawn)	-7% (inactive)
CN(C(=O)c1cccc(NC(=O)Cc2cccc([N+](=O)[O-])c2)c1)C1CCCCC1	2.5% (inactive)
Cc1c(Br)ccc(NC(=O)COc2ccccc2C(N)=O)c1C	0.9% (inactive)
O=c1oc2ccccc2c(CNc2ccccc2)c1[N+](=O)[O-]	7.9% (inactive)
CC(=O)Nc1ccc(NC(=O)c2ccc3c(c2)C(=O)N(c2ccccc2C)C3=O)cc1	0.3% (inactive)
CCc1nn(CCCC(=O)Nc2ccc(C)c(C)c2)c(=O)c2cc3occc3n12	-0.7% (inactive)
CC1=NNC(=O)C1CCC(=O)N/N=C\c1ccc(Cl)c(Cl)c1 (stereo not drawn)	-7.6% (inactive)
CCC(=O)N1Cc2cc(C(=O)NCc3cccc(F)c3)nc(-c3cccc(C4=CCCC4)c3)c2[C@H]1CCO	-8.3% (inactive)
NCCCCCC(=O)N/N=C/c1ccc2nccnc2c1	43.2% (active)
CC1(C(=O)NS(=O)(=O)Cc2cccc(Cl)c2)CCN1C(=O)Cc1ccc(Cl)cc1Cl (stereo not drawn)	-5.7% (inactive)
CN1C(=O)/C(=C\c2ccc(-c3ccccc3)o2)SC1=S	30.1% (active)
CC(C)OCCCNC(=O)c1ccc(C2SCC(=O)N2Cc2ccco2)cc1 (stereo not drawn)	0.6% (inactive)
CC(=O)c1nn(-c2ccc(C)cc2)cc1C(=O)c1cccc(Br)c1	-8.2% (inactive)
O=C(COC(=O)CNC(=O)C1CCCCC1)Nc1cccc(F)c1	-8.5% (inactive)
CNC(=O)c1c(NC(NC(=O)c2ccco2)C(=O)c2ccc(Cl)cc2)sc2c1CCCC2 (stereo not drawn)	-4.6% (inactive)
CCC(CC)C(=O)Nc1cc(C(=O)OC)cc(C(=O)OC)c1	-1.3% (inactive)
COc1ccc([C@H]2CC(=O)C[C@@H](CCn3cc(CC4CCCC4)nn3)O2)cc1	-2.3% (inactive)
O=C(NNC(=O)c1ccccc1[N+](=O)[O-])Nc1ccccc1C(F)(F)F	-1.8% (inactive)
OCC[C@H]1C[C@@H](O)[C@H](O)[C@@]2(OCCc3ccccc32)O1	3.4% (inactive)
COc1ccc(Br)cc1CN(C)CC(=O)Nc1cc(Cl)cc(Cl)c1	-3.4% (inactive)
CCCc1cc(=O)[nH]c(SCc2ccc(C#N)cc2)n1	2.2% (inactive)

SMILES	inhibition
Cn1c(SCC(=O)c2ccccc2)ncc(C(=O)Nc2ccc(F)cc2)c1=O	-1.5% (inactive)
CC1CCN(CC(=O)Nc2nccs2)CC1	-13.6% (inactive)
O=S(=O)(c1cccc(S(=O)(=O)N2CCC(n3nnc4ccccc43)CC2)c1)N1CCCCC1	4.7% (inactive)
O=C(c1ccc(F)cc1)n1c(=S)nc2ccccn21	-9.4% (inactive)
CCN(C(=O)COC(=O)c1ccccc1O)c1cccc2ccccc12	-1.8% (inactive)
COc1ccc(-c2[nH][nH]c(=O)c2NC(=O)c2ccc([N+](=O)[O-])cc2)cc1	6.4% (inactive)
C=C1C(=O)[C@]23C[C@H]1CCC2[C@@]1(C)C(C[C@@H]3O)[C@](C)(C(=O)O)CC[C@@H]1O (stereo partly drawn)	6% (inactive)
COc1ccc(N(CCC#N)S(=O)(=O)c2ccc(Cl)cc2)cc1	-0.4% (inactive)
Cc1ccc(-c2csc(N3CCN(c4cc5c(cc4Cl)nc(-c4ccncc4)n5CCOCCO)CC3)n2)cc1	-0.9% (inactive)
CCOc1ccc(CCNC(=O)C2=C(C)C(=O)OC23CCC(C)CC3)cc1OCC (stereo not drawn)	1.1% (inactive)
O=[N+]([O-])c1ccc(NC(=S)N2CCN(c3ccccn3)CC2)cc1	1.1% (inactive)
CCC1CCc2c(sc(NC(C)=O)c2C#N)C1 (stereo not drawn)	2.5% (inactive)
COc1cc(OC)cc(-c2c(-c3cccs3)c3cc(-c4ccc(OC)cc4F)ccc3n2C)c1	-3.2% (inactive)
COc1ccc(CCNC(=O)CN(c2ccccc2)S(C)(=O)=O)cc1	3.6% (inactive)
Cc1cccc(C)c1NC(=O)CNC(=O)c1ccc(N2CCOCC2)c([N+](=O)[O-])c1	-3% (inactive)
CC(C)(C)c1ccc(C(=O)N2CCN(CCNC(=O)C(=O)Nc3ccc(F)cc3)CC2)cc1	-3.8% (inactive)
COc1ccccc1C1CCN(C(=S)Nc2ccc(Br)cc2)CC1	49.5% (active)
CS(=O)(=O)N(CC(=O)N1CCOCC1)c1cccc(Cl)c1Cl	-5.7% (inactive)
CCn1c(CSc2nncn2-c2ccc(OC)cc2)nc2cc(S(=O)(=O)N(C)C)ccc21	-15% (inactive)
COc1ccc(N2CCN(C(=O)c3ccccc3NC(=O)C3=C(C)OCCS3)CC2)cc1	1.2% (inactive)
